The record followed here is the antibiotic and cytotoxicity screens of Wong et al. (2023).

Molecules are shown by their SMILES. The campaign covered roughly 39,000 compounds. About 3,300 (8.5%) were called active. The full list was thinned out, with actives kept by preference.

In this assay the test system is HepG2. In words: cytotoxicity call (relative viability < 0.9). As to conditions: 10 µM.
`Cc1noc(C)c1S(=O)(=O)Nc1ccc2c(c1)C(=O)N([C@H](C)CO)C[C@H](C)[C@H](CN(C)C(=O)Nc1ccccc1)O2`: the cytotoxicity call is “inactive”.
As for `CNC(=O)c1cnc2n1CCN(Cc1nccn1C)C2`, the cytotoxicity call was “inactive”.
On to `COc1ccc(S(=O)(=O)N(C)C[C@H]2Oc3c(NC(=O)c4ccncc4)cccc3C(=O)N([C@@H](C)CO)C[C@H]2C)cc1`, for which the cytotoxicity call was “active”.
On to `COc1ccc2c3c(n(c2c1)C)[C@H](CO)N(C[C@]13CCN(CC1)S(=O)(=O)C)C(=O)CN(C)C`, for which the cytotoxicity call is “inactive”.
Next, `O=c1c(O)c(O)cc2cccc(O)c(O)c1-2`: “active”.
Next, `O=C(C[C@@H]1CC=CCCC(=O)OC[C@@H](Cc2c[nH]c3ccccc23)NC1=O)N[C@H](CO)Cc1ccccc1`: “inactive”; `C=CC1=C(C)C2=NC/1=C\C1=NC(=C\C3=NC(=C\C4=NC(=C\2)/C(C)=C4CCC(=O)O)/C(CCC(=O)O)=C3C)/C(C=C)=C1C`: “inactive”; `Cc1noc(C)c1S(=O)(=O)Nc1ccc2c(c1)C(=O)N([C@@H](C)CO)C[C@H](C)[C@@H](CN(C)CC1CCCCC1)OCCCC[C@@H](C)O2`: “inactive”.
As to `C[C@H](CO)N1C[C@H](C)[C@H](CN(C)Cc2ccc(-c3ccccc3)cc2)Oc2ccc(NS(=O)(=O)c3ccc(F)cc3)cc2C1=O`, the cytotoxicity call is “inactive”.
Consider `CC(C)NC(=O)N(C)C[C@@H]1OCCCC[C@H](C)Oc2ccc(NC(=O)Nc3cccc4ccccc34)cc2C(=O)N([C@@H](C)CO)C[C@H]1C`, for which the cytotoxicity call is “inactive”.
For the molecule `COc1ccc2c3c(n(c2c1)C)[C@@H](CO)N(C[C@]13CCN(CC1)C(=O)Nc1cccc(c1)F)S(=O)(=O)C`, the cytotoxicity call is “inactive”.
Consider `CC(C)NC(=O)N(C)C[C@@H]1OCCCC[C@H](C)Oc2ccc(NS(C)(=O)=O)cc2C(=O)N([C@@H](C)CO)C[C@@H]1C`, for which the cytotoxicity call is “inactive”.
Next, `C[C@@H]1CN([C@H](C)CO)C(=O)c2cc(NC(=O)C3CCCCC3)ccc2O[C@@H]1CN(C)Cc1ccc(-c2ccccc2)cc1`: “active”; `C[C@@H]1CCCCO[C@H](CN(C)C(=O)NC2CCCCC2)[C@@H](C)CN([C@H](C)CO)C(=O)c2cc(NC(=O)c3ccccc3)ccc2O1`: “inactive”; `C[C@H](CO)N1C[C@H](C)[C@@H](CN(C)CC2CCCCC2)Oc2c(NC(=O)Cn3cnnn3)cccc2C1=O`: “inactive”.
Turning to `C[C@H](CO)N1C[C@H](C)[C@@H](CN(C)S(=O)(=O)c2ccc(Cl)cc2)Oc2c(NC(=O)Nc3cccc4ccccc34)cccc2C1=O`, the cytotoxicity call was “active”.
On to `C[C@@H]1CN([C@@H](C)CO)C(=O)c2c(c3ccccc3n2C)-c2ccccc2CO[C@H]1CN(C)C(=O)Nc1cccc(C(F)(F)F)c1`, for which the cytotoxicity call is “active”.
With `C[C@H]1CCCN(C(=O)CCNS(=O)(=O)c2ccc3c(c2)c(=O)n(C)c(=O)n3C)C1` the entry was “active”; with `C[C@H](CO)N1C[C@H](C)[C@@H](CN(C)Cc2ccc(-c3ccccc3)cc2)Oc2ccc(NS(=O)(=O)c3ccc(Cl)cc3)cc2C1=O`, “active”; with `C[C@@H]1CCCCO[C@@H](CN(C)CC2CCCCC2)[C@@H](C)CN([C@H](C)CO)C(=O)c2cc(NC(=O)Nc3ccc4c(c3)OCO4)ccc2O1`, “active”.
Turning to `NC(=O)N/N=C/c1ccc([N+](=O)[O-])o1`, the cytotoxicity call is “inactive”.
As for `O=C(C[C@H]1CC[C@@H]2[C@H](COC[C@H](O)CN2S(=O)(=O)c2ccccc2)O1)N1CCOCC1`, the cytotoxicity call was “inactive”.
Turning to `C[C@H]1CN([C@@H](C)CO)S(=O)(=O)c2ccc(-c3cccnc3)cc2O[C@@H]1CN(C)C(=O)NC1CCCC1`, the cytotoxicity call is “inactive”.
Take `C[C@H](CO)N1C[C@H](C)[C@H](CN(C)Cc2ccc(C(F)(F)F)cc2)Oc2c(NS(C)(=O)=O)cccc2C1=O`: the cytotoxicity call is “inactive”.
For `O=C(C1=C[C@@H](c2csc3ccccc23)C[C@@H](OCc2ccc(CO)cc2)O1)N1CCN(Cc2ccccc2)CC1`, the cytotoxicity call is “inactive”.
Turning to `O=C(c1ccncc1)N1C[C@H]2[C@@H](c3ccccc31)[C@H](CO)N2C(=O)CN1CCOCC1`, the cytotoxicity call was “inactive”.
Take `Cc1noc(C)c1NC(=O)N(C)C[C@H]1Oc2c(NC(=O)C3CCOCC3)cccc2C(=O)N([C@@H](C)CO)C[C@@H]1C`: the cytotoxicity call was “inactive”.
For `Cc1ccc(S(=O)(=O)N(C)C[C@H]2OCCCC[C@@H](C)Oc3ccc(NC(=O)Nc4ccc(F)cc4)cc3C(=O)N([C@H](C)CO)C[C@H]2C)cc1`, the cytotoxicity call is “inactive”.
Consider `C[C@@H]1CCCCO[C@H](CN(C)Cc2ccc(C(=O)Nc3ccccc3N)cc2)[C@@H](C)CN([C@H](C)CO)C(=O)c2cc(NS(=O)(=O)c3ccccc3)ccc2O1`, for which the cytotoxicity call was “inactive”.
On to `C[C@H](CO)N1C[C@H](C)[C@H](CN(C)Cc2ccc(Cl)c(Cl)c2)Oc2ccc(NC(=O)Cc3ccccc3)cc2CC1=O`, for which the cytotoxicity call was “inactive”.
With `CN1N=C(C(N)=O)CCC1=O` the entry was “inactive”; with `CCCCOc1ccc(C(=O)CCN2CCCCC2)cc1.Cl`, “active”; with `CCCCCCC#C[Si](O[C@H](c1ccccc1)c1cn(Cc2cccc(Cl)c2)nn1)(C(C)C)C(C)C`, “inactive”.
For the molecule `Cc1noc(C)c1NC(=O)N(C)C[C@H]1OCCCC[C@H](C)Oc2ccc(NC(=O)C3CCCCC3)cc2C(=O)N([C@@H](C)CO)C[C@@H]1C`, the cytotoxicity call was “inactive”.
Turning to `C[C@H](CO)N1C[C@H](C)[C@@H](CN(C)C(=O)c2cc(Cl)cc(Cl)c2)OCc2ccccc2-c2c(n(C)c3ccccc23)C1=O`, the cytotoxicity call is “active”.
Regarding `O=C(N[C@@H](c1ccccc1)c1ccc2ccccc2n1)C1CCN(C(=O)NC(c2ccccc2)c2ccccc2)CC1`, the cytotoxicity call is “inactive”.
`CS(=O)(=O)N1C[C@H](O)COC[C@H]2O[C@@H](CC(=O)NCc3ccccc3)CC[C@@H]21`: the cytotoxicity call is “inactive”.
Next, `C[C@@H]1CCCCO[C@@H](CN(C)Cc2ccc(Cl)c(Cl)c2)[C@@H](C)CN([C@@H](C)CO)C(=O)c2cc(NS(=O)(=O)c3ccccc3)ccc2O1`: “inactive”.
On to `COc1ccc(NC(=O)Nc2ccc3c(c2)[C@@H]2C[C@H](CC(=O)N4CCN(C)CC4)O[C@H](CO)[C@@H]2O3)cc1`, for which the cytotoxicity call is “inactive”.
Next, `Cc1ccc(NC(=O)[C@@H]2[C@@H]3CC/C=C\CC/C=C/CC[C@@H]32)cc1C`: “inactive”; `C[C@@H]1CN([C@H](C)CO)C(=O)Cc2cc(NC(=O)Nc3ccccc3)ccc2O[C@@H]1CN(C)Cc1ccc(C(F)(F)F)cc1`: “active”; `C[C@@H]1CN([C@H](C)CO)C(=O)c2cc(NS(=O)(=O)c3ccccc3)ccc2O[C@@H](C)CCCCO[C@H]1CN(C)C(=O)Nc1ccccc1`: “inactive”.
Next, `C[C@@H]1CN([C@@H](C)CO)C(=O)Cc2cc(NC(=O)CCCN(C)C)ccc2O[C@@H]1CN(C)S(=O)(=O)c1ccc(Cl)cc1`: “inactive”; `CC(=O)NCCCC[C@@H]1NC(=O)[C@@H]2C[C@H](C(=O)NCCCCCCNC(=O)CS)[C@H](c3ccc(O)cc3)N2C1=O`: “inactive”; `C[C@H]1CN([C@@H](C)CO)C(=O)Cc2cc(NC(=O)Nc3ccc(C(F)(F)F)cc3)ccc2O[C@@H]1CN(C)C(=O)NC1CCCCC1`: “inactive”.
For the molecule `Cc1noc(C)c1S(=O)(=O)Nc1ccc2c(c1)C(=O)N([C@H](C)CO)C[C@@H](C)[C@@H](CN(C)Cc1ccc(Cl)c(Cl)c1)OCCCC[C@H](C)O2`, the cytotoxicity call is “active”.
On to `NC(=O)c1cc(S(=O)(=O)N2CCOCC2)ccc1F`, for which the cytotoxicity call was “active”.
As for `COc1ccccc1-c1cccc(-c2nc(C(=O)Nc3nccs3)cc3c2[C@H](CCO)N(C(=O)CC2CC2)C3)c1`, the cytotoxicity call was “inactive”.
As to `CC(=O)N1[C@H](Cn2cncn2)C[C@H]2CN(C(N)=O)CC[C@H]21`, the cytotoxicity call is “inactive”.
`CO[C@H](C(=O)[C@@H](O)[C@@H](C)O)[C@@H]1Cc2cc3cc(O[C@H]4C[C@@H](O[C@H]5C[C@@H](O)[C@H](O)[C@@H](C)O5)[C@@H](O)[C@@H](C)O4)c(C)c(O)c3c(O)c2C(=O)[C@H]1O[C@H]1C[C@@H](O[C@H]2C[C@@H](O[C@H]3C[C@](C)(O)[C@H](O)[C@@H](C)O3)[C@H](O)[C@@H](C)O2)[C@H](O)[C@@H](C)O1`: the cytotoxicity call is “active”.
Next, `COc1ccc(C(=O)Nc2ccc(CN3C(=O)[C@]4(O[C@H](CCO)[C@@H]([Si](C)(C)F)[C@@H]4C)c4ccccc43)cc2)cc1`: “inactive”; `C[C@H](CO)N1C[C@H](C)[C@@H](CN(C)C(=O)Nc2ccccc2)Oc2ccc(NC(=O)C3CC3)cc2CC1=O`: “inactive”; `Cc1noc(C)c1NC(=O)N[C@H]1C=C[C@H](CC(=O)N2CCN(C)CC2)O[C@@H]1CO`: “inactive”.
In the case of `C[C@H](CO)N1C[C@H](C)[C@@H](CN(C)S(=O)(=O)c2ccc(Cl)cc2)Oc2ccc(NS(=O)(=O)c3cn(C)cn3)cc2C1=O`, the cytotoxicity call was “inactive”.
Consider `Cc1ccc(S(=O)(=O)Nc2ccc3c(c2)CC(=O)N([C@@H](C)CO)C[C@@H](C)[C@@H](CN(C)Cc2ccc(C(F)(F)F)cc2)O3)cc1`, for which the cytotoxicity call was “active”.
Regarding `CC(C)NC(=O)Nc1ccc2c(c1)C(=O)N([C@H](C)CO)C[C@H](C)[C@H](CN(C)Cc1ccc(C(F)(F)F)cc1)OCCCC[C@H](C)O2`, the cytotoxicity call was “inactive”.
As for `C[C@H](CO)N1C[C@H](C)[C@@H](CN(C)S(=O)(=O)c2cccs2)OCCCC[C@H](C)Oc2ccc(NS(=O)(=O)c3ccc(Cl)cc3)cc2C1=O`, the cytotoxicity call was “active”.
In the case of `CN1CCN(C(=O)C[C@@H]2CC[C@H]3[C@@H](COC[C@@H](O)CN3Cc3ccc(Oc4ccccc4)cc3)O2)CC1`, the cytotoxicity call was “inactive”.
As for `O=C(C[C@@H]1CC[C@H]2[C@@H](COC[C@@H](O)CN2S(=O)(=O)c2ccccc2F)O1)NCc1ccccc1Cl`, the cytotoxicity call is “inactive”.
Turning to `CN1C(=O)c2cc(NC(=O)c3ccc(C(F)(F)F)cc3)ccc2OC[C@H]2O[C@H](CC(=O)NC3Cc4ccccc4C3)CC[C@H]21`, the cytotoxicity call is “active”.
With `COc1ccc2c3c([nH]c2c1)[C@H](CO)N(C[C@]13CCN(CC1)CC1CCCCC1)C(=O)Nc1cccc(c1)F`, the cytotoxicity call is “active”.
For `C[C@@H]1CCCCO[C@@H](CN(C)C(=O)Nc2cccc3ccccc23)[C@H](C)CN([C@@H](C)CO)C(=O)c2cc(NC(=O)NC3CCCCC3)ccc2O1`, the cytotoxicity call was “inactive”.
